# From PubChem BioAssay (Tox21)
# Results filed as inconclusive are left out. A number with no mark means an inactive call. Activity calls are given as the source filed them. The call rests on the fitted dose curve; in most records, active means well fitted inhibition curve with a large enough effect in the signal ratio in the repeat runs (not every such curve was filed as active); inconclusive means weak or mixed curves, or effect the other way; inactive means no such curve, though single readings can be large or run the other way; the % refers to the signal ratio.
# Molecular target: Peroxisome proliferator-activated receptor delta (Homo sapiens) (UniProt Q03181)
# Sequence (Q03181 whole entry, looked up): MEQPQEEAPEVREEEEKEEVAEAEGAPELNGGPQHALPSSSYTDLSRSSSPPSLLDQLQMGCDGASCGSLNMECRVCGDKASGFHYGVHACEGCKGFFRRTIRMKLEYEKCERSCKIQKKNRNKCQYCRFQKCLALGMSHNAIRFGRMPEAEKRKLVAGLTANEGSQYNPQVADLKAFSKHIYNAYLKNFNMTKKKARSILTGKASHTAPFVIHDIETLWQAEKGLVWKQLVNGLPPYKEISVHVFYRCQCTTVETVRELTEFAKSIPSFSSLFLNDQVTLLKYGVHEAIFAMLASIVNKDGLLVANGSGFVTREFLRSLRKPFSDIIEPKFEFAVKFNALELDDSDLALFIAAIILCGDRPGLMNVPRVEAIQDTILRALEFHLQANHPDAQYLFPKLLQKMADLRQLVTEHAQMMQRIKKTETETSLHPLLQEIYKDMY
# Test: qHTS assay to identify small molecule antagonists of the peroxisome proliferator-activated receptor delta (PPARd) signaling pathway (AID 743215);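 further: cells stimulated with agonist L165041 at 300 nM final during compound exposure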
# Settings: HEK293H PPARd-UAS-bla, beta-lactamase FRET ratio, antagonist, 17 h; series mostly up to 62 µM; ratio activity, negative = inhibition: at the top concentration
# Excerpt: U.S. Tox21 Program National Center for Advancing Translational Sciences [NCATS] NIH Chemical Genomics Center [NCGC] U.S. Environmental Protection Agency [EPA] National Institutes of Environmental Health Sciences [NIEHS] National Toxicology Program [NTP] U.S. Food and Drug Administration [FDA] Tox21 Assay Overview: The peroxisome proliferator-activated receptors (PPARs) are lipid-activated transcription factors of the nuclear receptor superfamily with three distinct subtypes namely PPAR alpha, PPAR delta (PPARd) and PPAR gamma. All these subtypes heterodimerizes with Retinoid X receptor (RXR) and have different physiological functions. […] To identify the compounds that inhibit PPAR-delta signaling, GeneBLAzer PPAR delta UAS-bla HEK293H cell line (Invitrogen, Carlsbad, CA, USA) containing a beta-lactamase reporter gene under the control of an Upstream Activator Sequence (UAS) was used to screen the Tox21 compound library.
# Tox21 Assay Protocol Summary: PPARd-bla cells were dispensed at 3000 cells/5uL/well in 1536-well black wall/clear bottom plates using a Multidrop Combi (Thermo Fisher Scientific, Waltham, MA) dispenser. After the assay plates were incubated at 37 C and 5% CO2 for 5 h, 23 nL of compounds dissolved in DMSO, positive controls or DMSO only was transferred to the assay plate by a Pintool station (Kalypsys, San Diego, CA), followed by addition of 1ul L165041 (300 nM, final concentration in the wells). The assay plates were incubated at 37 C for 17 h, and then 1 uL of LiveBLAzerTM B/G FRET substrate was added using a Bioraptr Flying Reagent Dispenser (FRD) workstation (Beckman Coulter, Indianapolis, IN, USA). The assay plates were incubated at room temperature for 2 h and fluorescence intensity was measured by an Envision plate reader (PerkinElmer, Shelton, CT).
# On the % scale 0 is the no-effect control and ±100 the full control effect.
Structure (SMILES),outcome,"ratio activity, negative = inhibition"
c1ccc2c(c1)[nH]c1ccccc12,inactive,–
COc1ccc(C(=O)c2ccccc2O)c(O)c1,–,0.0636%
C=CCOC(=O)C(=C)C,inactive,–
O=[Se](O)O,inactive,–
CC1(C)C(C=C(Cl)Cl)C1C(=O)OCc1cccc(Oc2ccccc2)c1 (stereo not given),inactive,–
O=C(O)COCCN1CCN(C(c2ccccc2)c2ccc(Cl)cc2)CC1 (stereo not given),inactive,–
Oc1c(Cl)ccc(Cl)c1Cl,inactive,–
O=C(O)CCCCCCCCCCCC(=O)O,inactive,–
C=CN1CCCC1=O,inactive,–
CCC(Cc1c(I)cc(I)c(N)c1I)C(=O)O (stereo not given),–,-0.191%
CCO[Si](CCCNC(N)=O)(OCC)OCC,inactive,–
O=C(O)c1ccc(O)cc1,inactive,–
CCCN1C=CN(C)C1,inactive,–
O=C1OC2(c3ccccc31)c1cc(I)c(O)c(I)c1Oc1c2cc(I)c(O)c1I,inactive,–
CC(=O)OC(C)C,inactive,–
[Na+],inactive,–
O=C(O)c1cc(=O)[nH]c(=O)[nH]1,–,-0.0555%
C[C@]12C=CC(=O)C=C1CC[C@H]1[C@@H]3C[C@@H](O)[C@](O)(C(=O)CO)[C@@]3(C)C[C@H](O)[C@@]12F,inactive,–
Cc1ccc(/C(=C\CN2CCCC2)c2ccccn2)cc1,inactive,–
C=CCCCCCCCCCC,inactive,–

Structure (SMILES),outcome,"ratio activity, negative = inhibition"
C[C@]12CC[C@@H]3c4ccc(O)cc4CC[C@H]3[C@@H]1CC[C@@H]2O,inactive,–
CC1(C)OC(=O)NC1=O,inactive,–
CN(C)/N=N/c1nc[nH]c1C(N)=O,inactive,–
CCCCCCCCCCCCCO,inactive,–
C=C[C@H]1CN2CC[C@H]1C[C@H]2[C@H](O)c1ccnc2ccc(OC)cc12,–,-10.7%
C1CN(SSN2CCOCC2)CCO1,inactive,–
CC(=O)[C@H]1CC[C@H]2[C@@H]3CC=C4C[C@@H](O)CC[C@]4(C)[C@H]3CC[C@]12C,–,3.39%
C1COCCN1,inactive,–
C=CC(=O)OCCCC,–,1.37%
CCCCCCCCCCCCO,inactive,–
[O-]/[N+](=N\O)c1ccccc1,inactive,–
CC(C)(C)c1cccc(C(C)(C)C)c1O,inactive,–
CC(=O)O[C@]1(C(C)=O)CC[C@H]2[C@@H]3C=C(Cl)C4=CC(=O)CC[C@]4(C)[C@H]3CC[C@@]21C,–,-9.24%
O=C1CCc2ccccc2O1,–,-0.0103% [at 80.4 µM]
CCCCCCCCCCC(CO)CCCCCCCC (stereo not given),inactive,–
NCCOCCO,inactive,–
CCCCCC1C(=O)CCC1CC(=O)OC (stereo not given),–,-4.95%
COC(=O)c1ccc(C)cc1,inactive,–
c1ccc2c(c1)ccc1cc3c(ccc4ccccc43)cc12,inactive,–
Cc1ccc(N)c([N+](=O)[O-])c1,–,0.366%
